# Source: PubChem BioAssay (The Scripps Research Institute Molecular Screening Center)
# SF1 inhibitor – SF-1 (human) inhibition; Q13285; hit rate 0.55% among 65,000; inhibition, % at 10 µM; CHO-K1 Gal4-SF-1 LBD luciferase reporter; AID 525;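 active = inhibition above the mean inhibition of all tested compounds plus 3 SD, cut at about 48% in these data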
# Target sequence (Q13285 whole entry, looked up, the tested form may be a part): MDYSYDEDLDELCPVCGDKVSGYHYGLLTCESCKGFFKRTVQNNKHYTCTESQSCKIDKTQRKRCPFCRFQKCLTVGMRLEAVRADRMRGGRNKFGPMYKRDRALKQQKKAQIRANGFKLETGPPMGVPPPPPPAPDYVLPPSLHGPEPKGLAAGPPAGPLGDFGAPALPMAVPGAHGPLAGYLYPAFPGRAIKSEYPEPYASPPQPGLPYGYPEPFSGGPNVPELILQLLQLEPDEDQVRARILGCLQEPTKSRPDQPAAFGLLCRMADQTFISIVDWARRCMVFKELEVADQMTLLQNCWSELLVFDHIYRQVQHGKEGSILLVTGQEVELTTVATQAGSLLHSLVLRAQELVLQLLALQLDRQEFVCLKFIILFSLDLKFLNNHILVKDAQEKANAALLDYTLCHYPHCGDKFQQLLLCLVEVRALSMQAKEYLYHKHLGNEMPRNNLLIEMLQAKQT
# Numbers stand for hits; – = inactive. Only a selection was taken, and hits are over-represented in it overall.
SMILES,SF1 inhibitor
CC(=O)NC1(C(F)(F)F)NC(=O)N(CC(C)C)C1=O (stereo unspecified),–
COc1ccc(C(=O)N2c3cc4c(cc3C(C)=CC2(C)C)OCO4)cc1,–
CC(C)(C)c1ccc(OCc2nc(-c3ccccn3)no2)c(Br)c1,–
CCCc1ccc(-c2ccc(F)c(N)c2)nc1,60.1
Cc1ccccc1-c1noc(-c2ccc(O)cc2)n1,–
Cc1nnc(Sc2nc3c(c(=O)[nH]c(=O)n3C)n2CCCc2ccccc2)s1,–
CCn1c(SCc2cccnc2)nnc1-c1c[nH]c2ccccc12,–
O=S(=O)(C/C(=C/CO)S(=O)(=O)c1ccccc1)c1ccccc1,95.5
NC(=O)CSc1nnc(-c2ccoc2)o1,–
Clc1ccc2oc(-c3ccccn3)nc2c1,–
COC(=O)Cn1c(C)nc2c(sc3nc(C)cc(C)c32)c1=O,–
O=S(=O)(Nc1cccnc1)c1ccc2c(c1)OCCO2,–
CC(=O)c1ccc(Nc2ncnc3c2oc2ccccc23)cc1,–
COc1ccc(/C=N\n2nnc3ccccc32)cc1,69.6
COc1ccc(-c2nnc(SCCC(=O)O)n2C)cc1OC,–
COc1cc2c(cc1NC(=O)CN1C(=O)NC3(CCc4ccccc43)C1=O)oc1ccccc12 (stereo unspecified),–
COc1cccc(-c2nnc(Nc3nc4c(F)cccc4s3)o2)c1,–
O=C(CC(=O)c1ccccc1)Nc1ccc2c(c1)OCCO2,–
CC(NC(=O)c1cc2ccccc2o1)c1cccs1 (stereo unspecified),–
CC(=O)c1sc(Nc2nc3ccc(F)cc3s2)nc1C,–
COc1ccc(-c2ccc(-c3nnn(CC(C)=O)n3)cc2)cc1,–
COC(=O)c1ccc2c(=O)n(CCN3CCOCC3)c(SCC(=O)NC3CCCCC3)nc2c1,–
COc1ccc(CCNc2nc(C)nc3c2oc2ccccc23)cc1OC,58
C/[N+]([O-])=C1\Cc2ccccc2C1=O,–
COc1cccc(CN(Cc2cccnc2)S(=O)(=O)c2ccc(-n3cnnn3)c(C)c2)c1,–
SMILES,SF1 inhibitor
O=C(CSc1nnc(-c2cccnc2)n1Cc1ccco1)N1c2ccccc2Sc2ccccc21,–
CCn1c(CC(=O)Nc2ccc(C)cc2)nnc1SCC(=O)NCc1ccccc1,–
CCOC(=O)c1c(C)[nH]c(C(=O)COC(=O)CNC(=O)C2CCCCC2)c1C,–
CC(=O)c1sc(NC(=O)C2(F)C(F)(F)C(F)(F)C(F)(F)C(F)(F)C2(F)F)nc1C,93
c1ccc(CCCc2nc(-c3ccccn3)no2)cc1,–
CCOC(=O)N1CCC(C(=O)Nc2ccc(OCC)cc2)CC1,–
COc1cccc(N2CCN(c3ncnc4c3[nH]c3ccccc34)CC2C)c1 (stereo unspecified),84.6
CCN(CC)C(=O)c1cc(-c2ccc(Br)cc2)on1,–
O=C(c1ccc(C23CC4CC(CC(C4)C2)C3)o1)N1CCOCC1,–
CC1CCc2nc(NC(=O)c3ccco3)sc2C1 (stereo unspecified),63.6
O=S1(=O)Nc2c(ccc3cccnc23)-c2ccccc21,90.9
O=C1C/C(=C/NCc2ccccc2)C(=O)N1,–
COCCNc1ncnc2c1cnn2-c1ccc(Cl)cc1,–
FC(F)(F)c1cnc(Nc2ccc(N3CCOCC3)cc2)c(Cl)c1,–
O=C(CSc1nnc(COc2cccc3cccnc23)o1)N1CCc2ccccc21,53.4
CC1CCc2nc(NC(=O)Cc3cccs3)sc2C1 (stereo unspecified),–
CCOc1ccc(Nc2cc(C)nc(-n3nc(C)cc3C)n2)cc1,64.9
O=S(=O)(/C=C/c1ccccc1)n1cnc2ccccc21,–
Cn1c(SCC(=O)Nc2cc(=O)n(C)c(=O)n2C)nnc1-c1cccs1,–
CCOc1ccc(-c2noc(CCC(=O)O)n2)cc1,53.2
CCn1ccnc1C(O)c1cccc(OC)c1OC (stereo unspecified),–
Cn1cccc1C(=O)NC(=O)CSc1nc2ccccc2s1,–
Cc1cc(C)nc(NCC(O)CNc2ccccc2Cl)n1 (stereo unspecified),–
COc1ccc(CCC(=O)Nc2ccc(-c3noc(-c4ccc(OC)c(OC)c4)n3)cc2)cc1,–
Oc1c(CN2CCCCC2)cc(COCc2ccccc2)c2cccnc12,88.7
SMILES,SF1 inhibitor
Cc1ccc(C)c(N2CCN(C(=O)CCCn3c(=S)[nH]c4cc5c(cc4c3=O)OCO5)CC2)c1,–
CCc1ccc(-c2ccc(C(=O)O)cc2)nc1,–
O=C(c1ccccc1)c1c[nH]c2cc3c(cc2c1=O)OCCO3,–
CCOc1ccc(S(=O)(=O)N(CC(=O)O)c2ccc(C)cc2)cc1,–
CCn1c(SCC(=O)Nc2nc3c(s2)CCCC3)nc2c1c(=O)n(C)c(=O)n2C,–
COc1ccc(S(=O)(=O)N(C)CC(=O)NC2CC2)cc1,–
Cn1c(-c2ccc3ccccc3n2)nc2cnccc21,–
c1ccc(-c2cccc(-c3ccccn3)n2)nc1,87.1
O=c1c2ccccc2nc2c3ccccc3c(N3CCOCC3)nn12,–
O=C(Nc1ccccc1F)c1ccncc1,–
O=C1c2ccccc2C(O)N1Cc1ccc2c(c1)OCO2 (stereo unspecified),–
c1ccc(-c2ccc(-c3ccccn3)nn2)nc1,53
COc1ccc2c(c1OC)C(=O)N(c1cccc(C(F)(F)F)c1)C2,–
O=C(Nc1nccs1)c1ccc(Cl)s1,–
COc1ccc(CNc2nc3c(c(=O)n(Cc4ccc(F)cc4)c(=O)n3C)n2C)cc1,–
COc1ccc(C)cc1Cn1c(S(C)(=O)=O)nc2ccccc21,–
FC(F)(F)C(F)(F)C(F)(F)c1nnc2ccc(N3CCOCC3)nn12,–
O=C(NCCCn1ccnc1)c1cc(-c2cccs2)on1,–
Cc1oc(-c2ccc3c(c2)OCCO3)cc1C(=O)O,81
Cc1ccccc1C(=O)Nc1ccc(Br)cn1,–
COc1cccc(-c2nc(-c3ccccn3)no2)c1OC,–
COCc1cc(CN2CCCC2)c(O)c2ncccc12,49.8
COc1ccc2[nH]c(=O)c(CN(C(=O)C3CCCO3)c3cccc(C)c3)cc2c1 (stereo unspecified),–
CCn1c(=NC(=O)CN2C(=O)CCC2=O)sc2c(C)cc(C)cc21,–
Cn1c(=O)c2nc(-c3ccc(Cl)cc3Cl)oc2c2ccccc21,–
SMILES,SF1 inhibitor
CN(C)c1ccc(-c2nc3ccccc3n2C)cc1,58.9
CCOc1ccc(-c2nnc(N)o2)cc1,–
Cn1ncc2c(Nc3ccc(-c4ccccc4)cc3)ncnc21,–
CNC(=O)NC(=O)COC(=O)CCCOc1ccc(OC)cc1,–
CCOC(=O)C1CCN(C(=O)c2ccc(Cl)c(S(=O)(=O)N3CCOCC3)c2)CC1,–
Cc1nc2ccc3nc(NC(=O)c4ccc(S(=O)(=O)N5CCOCC5)cc4)sc3c2s1,–
COc1cccc(-c2cc(C(=O)NCCN3CCOCC3)no2)c1,–
CCC(C)(C)n1nnnc1C(c1cccc(C#N)c1)N1CCN(c2cccc(C)c2C)CC1 (stereo unspecified),–
O=C(c1cccc(COc2ccc(Cl)cc2Cl)c1)N1CCN(c2ccccn2)CC1,–
O=C(Nc1ccc2c(c1)OCO2)c1cnn2cccnc12,–
O=C(Nc1ccc2c(c1)OCO2)c1ccc(COc2ccc3c(c2)CCC3)o1,–
COc1ccc(C(=O)NC(=O)Nc2cc(C)ccn2)cc1,89
CC(C)(C)NC(=O)CSc1nnc(Cc2ccc3c(c2)OCO3)n1C1CCCCC1,–
CN(C)c1cccc(C(=O)NC2CCCCCC2)c1,–
CCOC(=O)c1c(C)c(C(=O)Nc2ccc(N(C)C)cc2)c(C)n1CC,–
Nc1nsc2ccccc12,58.5
CCOC(=O)c1ccc(NS(=O)(=O)c2ccc3[nH]c(=O)[nH]c3c2)cc1,–
